# Experimental data as given in PubChem BioAssay (NCI).
# The panel holds about 83,000 compounds, 20% with a hit somewhere; the sample as a whole holds those more often.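 Assay: single dose, 48 h. Readout: percent growth (0 = no net growth; negative = cell death). Active: <10.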 Unmarked numbers belong to inactive results. Activity calls are given as the source filed them.
# Legend:
# Assay in all cases: NCI-60 one-dose screen, 48 h (100 = growth as untreated, 0 = no growth, -100 = all killed)
# [1] = test system: RPMI-8226 leukemia; conditions: 10 µM unless noted
# [2] = test system: OVCAR-8 ovarian; conditions: 10 µM unless noted
# [3] = test system: OVCAR-5 ovarian; conditions: 10 µM unless noted
# [4] = test system: OVCAR-4 ovarian; conditions: 10 µM unless noted
# [5] = test system: SK-OV-3 ovarian; conditions: 10 µM unless noted
# [6] = test system: IGROV1 ovarian; conditions: 10 µM unless noted
# [7] = test system: OVCAR-3 ovarian; conditions: 10 µM unless noted
# [8] = test system: HS 578T breast; conditions: 10 µM unless noted
# [9] = test system: NCI/ADR-RES ovarian; conditions: 10 µM unless noted
# [10] = test system: T-47D breast; conditions: 10 µM unless noted
# [11] = test system: BT-549 breast; conditions: 10 µM unless noted
# [12] = test system: MDA-MB-435 melanoma; conditions: 10 µM unless noted
# [13] = test system: SW-620 colon; conditions: 10 µM unless noted
# [14] = test system: MCF7 breast; conditions: 10 µM
# [15] = test system: HCT-116 colon; conditions: 10 µM unless noted
# [16] = test system: HCC-2998 colon; conditions: 10 µM unless noted
# [17] = test system: KM12 colon; conditions: 10 µM unless noted
Compound,growth [1],growth [2],growth [3],growth [4],growth [5],growth [6],growth [7],growth [8],growth [9],growth [10],growth [11],growth [12],growth [13],growth [14],growth [15],growth [16],growth [17]
O=C(N/N=C/c1ccccc1Cl)C(=O)Nc1cccc(C(F)(F)F)c1,93.9%,83%,97.4%,101%,102%,92.9%,115%,111%,98.4%,90.2%,112%,98.4%,104%,97.3%,92.1%,96.6%,103%
CC1=C(CC(=O)c2cccc([N+](=O)[O-])c2)C(=O)c2ccccc2C1=O,-7.18% (active),9.43% (active),37.5%,-89.2% (active),30.5%,-61.1% (active),-94% (active),-20.6% (active),30.9%,-10.2% (active),2.6% (active),-56.1% (active),-41.2% (active),7.59% (active),9.03% (active),96.9%,7.77% (active)
CCOc1ccc2c(c1)CN(Cc1ccc(Cl)cc1)CO2,43.3%,34.1%,90.9%,-27.4% (active),13.5%,71%,22.2%,-7.66% (active),43.7%,52.4%,112%,64.7%,69.6%,59.4%,38.7%,86.4%,57.7%
Cc1ccc(S(=O)(=O)c2c(COC(=O)c3cccc(C)c3)c(-c3ccccc3)nn2C)cc1,78.5%,88.5%,115%,-59% (active),104%,80.9%,-77.9% (active),99.9%,106%,-64.3% (active),57.1%,-33.7% (active),-37.2% (active),-49.2% (active),0.235% (active),60%,16.3%
Cc1nc(Nc2cn[nH]c2C(=O)Nc2ccc(CN3CCN(C)CC3)cc2)c2ccsc2n1,79%,102%,136%,82.5%,64.4%,77.2%,91.3%,66.8%,110%,91.7%,88.5%,87.1%,114%,59.9%,52.4%,95.3%,27.4%
COc1ccc(Cn2c(Br)c3c(c2-c2cc(OC)c(OC)c(OC)c2)CCc2sc(NC(=O)c4ccc(OC)cc4)nc2-3)cc1,81.7%,96%,102%,93.3%,108%,79.2%,92.7%,83.7%,89.2%,77.3%,96.1%,99.5%,96.2%,91.5%,90.8%,108%,94.2%
CN1C(=O)N(C)C2Nn3c(s/c(=C4\C(=O)N(CCc5ccccc5)c5ccccc54)c3=O)=NC21 (stereo unspecified),57.2%,80.9%,75.2%,79.3%,76.9%,83%,39.7%,70.5%,43.8%,67.6%,72.5%,5.64% (active),51.9%,43.2%,37.2%,85.9%,66.1%
O=C(NC1CCCCC1)C(c1cccs1)N(CCc1ccccc1)C(=O)c1ccco1 (stereo unspecified),79.7%,88.2%,87.1%,95.9%,89.6%,97.7%,96.6%,93.8%,94.3%,85.1%,103%,104%,96.1%,88.3%,82.9%,105%,98%
COc1ccc(Nc2nc(N/N=C/c3ccc(O)cc3)nc(Nc3ccc([N+](=O)[O-])cc3)n2)cc1,99.7%,100%,109%,111%,112%,121%,124%,110%,109%,109%,114%,116%,112%,97.4%,105%,102%,121%
COc1ccc(-c2nsc3c2NC(=O)CC3c2cccc(OC)c2)cc1 (stereo unspecified),12.1%,45.9%,52.9%,39.9%,14.2%,45.5%,-18.6% (active),28.5%,32.4%,35.2%,39.6%,-30.6% (active),27.2%,18.3%,29%,57.4%,36.2%
O=C(Nc1ccc(N2CCNCC2)cc1)c1[nH]ncc1Nc1cc(Oc2ccccc2)ncn1,-52.9% (active),26.9%,-26.4% (active),43.3%,19.4%,19.7%,6.24% (active),32.4%,77.5%,40%,17.5%,35.8%,-65.5% (active),-0.204% (active),-33.6% (active),-18.1% (active),-78% (active)
COC(=O)C1=C(C)NC(C)=C(C(=O)OC)C(N2C(=O)CCC2=O)C1 (stereo unspecified),66.8%,88.7%,114%,79.4%,104%,99.3%,99.6%,107%,95.9%,93.9%,79.4%,81.7%,44.7%,69.6%,57.5%,105%,94.7%
COc1ccc(C2Nc3ncnc(N)c3N=C3c4ccccc4C(=O)C32)cc1 (stereo unspecified),80%,108%,98.1%,82.8%,84.7%,79.4%,83.9%,94.5%,105%,80.8%,94.3%,96.9%,103%,95.5%,95.7%,104%,110%
Cc1ccc(Cc2cnc(NC(=O)CN3C(=O)/C(=C\c4ccccc4)SC3=S)s2)cc1,105%,102%,101%,99%,104%,105%,112%,102%,107%,98.8%,117%,107%,107%,95.8%,103%,105%,103%
Clc1ccc(Nc2nnc(-c3ccc4c(c3)OCO4)o2)cc1,91.1%,94.2%,104%,102%,102%,101%,114%,109%,98.6%,82.5%,116%,99.9%,102%,93.4%,96.7%,98.6%,99.5%
COc1ccc(/C=C/C(=O)c2c(C)nc3ccccc3c2/C=C/c2ccccc2)c(OC)c1,66.1%,76.1%,88.2%,66.5%,94.3%,47.5%,84.8%,82.3%,85.9%,55%,89.2%,88.9%,80.5%,62.6%,51.5%,,87.4%
